The results in this text go back to PubChem BioAssay (NCATS).

Assay [1] is described as follows: qHTS for inhibitors of Rabies Virus screened against the NCATS CANVASS Library (AID 1347402). Also: series mostly up to about 46 µM; 0% is about no effect. In general terms: Quantitative high-throughput screening tests each substance at several concentrations.
The nature of assay [2]: qHTS drug screen for cell cycle checkpoint inhibitors in PARPi-resistant BRCA-mutant ovarian cancer cell lines. (AID 1963452). Also: potency is read from the fitted curve at half-maximal effect. The following applies: PEO1/OlaR viability, CellTiter-Glo luminescence, 96 h; for Z-AUC: stronger effect = lower value. In short, it runs like this: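 PEO1, PEO4 and PEO1/OlaR ovarian cancer cells, 600 per well, exposed 96 h at 37C to a dilution series. Viability read by CellTiter-Glo luminescence, normalized to DMSO and empty wells; activity summarized as Z-AUC.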

The mark [3] stands for this setting: measured here: PEO1 parental Z-AUC.

Records with an inconclusive call do not appear. Calls of active or inactive are those of the source. Calls follow the shape of the full dose curve.

As for `CO[C@@H]1[C@H](O)[C@@H](C)O[C@@H](OC[C@H]2/C=C/C=C/C(=O)C(C)C[C@H](C)C(O[C@@H]3O[C@H](C)CC4(OC(=O)O[C@@H]4C)C3O)[C@@H](C)/C=C/C(=O)OC2C)[C@@H]1OC` (stereo partly specified), the call in assay [1] was inactive.
The same measure, in the same setting: with `CC1=CC[C@@]2(C[C@@H]1O)[C@@H](C(=O)O)CC[C@H]2C(C)C` the entry was “inactive”; with `COC(=O)[C@@]12Oc3cccc(O)c3C(O)=C1C(=O)C[C@H](C)[C@H]2O`, “inactive”; with `C/C=C(/CO)C(=O)O[C@@H]1[C@H](O)[C@@H](C(=O)OC)O[C@@H]2C[C@H]3OC(n4cnc5c(N)ncnc54)[C@H](OC)[C@H]3O[C@@]12O` (stereo partly specified), “inactive”.
`O=C1CC(c2ccc(O)cc2)Oc2cc(O)ccc21` (stereo unspecified): in assay [1], the result was inactive.
Turning to `CO/C1=C/C(C)=C\[C@@H](C)[C@@H](O)[C@@H](C)C/C(C)=C\C=C/[C@H](OC)[C@@H]([C@@H](C)[C@@H](O)[C@H](C)[C@@]2(O)C[C@@H](O)[C@H](C)[C@@H](C(C)C)O2)OC1=O`, the Z-AUC in assay [2] is -2.07 (inactive); in assay [2] (setting [3]) it was -2.1; in assay [2] (measured here: PEO4 Z-AUC), -2.32.
For `CC(C)(NC(=O)O[C@@H]1CN2CCC1CC2)c1csc(-c2ccc(F)cc2)n1` the same measures were 1.16 (inactive), 0.982 and 1.29.
For the compound `C=CC(C)(C)C(=O)[C@@H](C)[C@@H]1CC[C@](C)(C=C)O1`, the compound was called inactive in assay [1].
As for `N#CC(O[C@@H]1O[C@H](CO[C@@H]2O[C@H](CO)[C@@H](O)[C@H](O)[C@H]2O)[C@@H](O)[C@H](O)[C@H]1O)c1ccccc1` (stereo partly specified), the Z-AUC in assay [2] is 0.897 (inactive); in assay [2] (setting [3]), 0.644; in assay [2] (measured here: PEO4 Z-AUC), 0.881.
`COc1cc(C)[nH]c(=O)c1CNC(=O)c1c(C)n([C@H](C)C2CCN(CC(F)(F)F)CC2)c2ccccc12`: the Z-AUC in assay [2] is 1.18 (inactive); in assay [2] (setting [3]), 0.708; in assay [2] (measured here: PEO4 Z-AUC), 0.343.
Taken in the same sequence, the figures for `Cn1c(COP(=O)(NCCBr)NCCBr)cnc1[N+](=O)[O-]` were 0.865 (inactive), 0.833 and 1.09.
With `CCCCCCC(C)(C)c1cc(O)c2c(c1)OC(C)(C)C1CC=C(CO)C[C@H]21` (stereo partly specified), the Z-AUC was 1.02 (inactive) in assay [2], 0.553 in assay [2] (setting [3]) and 0.644 in assay [2] (measured here: PEO4 Z-AUC).
As for `[C-]#[N+][C@@]12C(=O)[C@@H]3[C@@H](O[C@@]4(C(=O)N(C)c5cccc1c54)C3(C)C)C(=O)[C@@]2(C)C=C`, the outcome in assay [1] was inactive.
As to `CC(=O)OC[C@H]1O[C@@H]([S-])[C@H](OC(C)=O)[C@@H](OC(C)=O)[C@@H]1OC(C)=O.CC[PH+](CC)CC.[Au]`, the Z-AUC in assay [2] was -0.477 (inactive); in assay [2] (setting [3]), -0.483; in assay [2] (measured here: PEO4 Z-AUC), -0.599.
`CC(=O)O[C@@]12CO[C@@H]1C[C@H](O)[C@@]1(C)C(=O)[C@H](O)C3=C(C)[C@@H](O)C[C@@](O)([C@@H](OC(=O)c4ccccc4)[C@H]21)C3(C)C`: the values for the Z-AUC in assay [2], in assay [2] (setting [3]) and in assay [2] (measured here: PEO4 Z-AUC) were 1.05 (inactive), 0.322 and 0.492, respectively.
In the case of `O=C1CC(c2ccc(O)cc2)Oc2cc(O)cc(O)c21` (stereo unspecified), the call in assay [1] was inactive.
`Cc1[nH]ncc1-c1cc2nc([C@@H]3CC4CCN3CC4)[nH]c(=O)c2s1`: the Z-AUC was 0.732 (inactive) in assay [2], 0.621 in assay [2] (setting [3]) and 0.645 in assay [2] (measured here: PEO4 Z-AUC).
For `C[C@@H](C1CC[C@@]2(O)C3=CC(=O)[C@@H]4C[C@@H](O)[C@@H](O)C[C@]4(C)[C@H]3CC[C@]12C)[C@H](O)CCC(C)(C)O` (stereo partly specified), the Z-AUC in assay [2] was 0.596 (inactive); in assay [2] (setting [3]), 0.976; in assay [2] (measured here: PEO4 Z-AUC), 1.02.
Taken in the same sequence, the figures for `CC(N[C@H]1C[C@@H]1c1ccccc1)c1ccc2c(c1)OCCO2` (stereo partly specified) were -0.77 (inactive), 0.195 and -0.131.
For `COC[C@H]1OC(=O)c2coc3c2[C@@]1(C)C1=C(C3=O)[C@@H]2CC[C@H](O)[C@@]2(C)C[C@H]1OC(C)=O` the same measures were 0.029 (inactive), -0.102 and 0.779.
Turning to `Oc1ccc(/C=C2/c3cc(O)cc(O)c3C(c3ccc(O)cc3)[C@H]2c2cc(O)cc(O)c2)cc1` (stereo partly specified), the compound was classed as inactive in assay [1].
Take `O=C(O)CNC(=O)C1C(=O)N(C2CCCCC2)C(=O)N(C2CCCCC2)C1=O`: the Z-AUC is 0.43 (inactive) in assay [2], 0.47 in assay [2] (setting [3]) and 0.437 in assay [2] (measured here: PEO4 Z-AUC).
Taken in the same sequence, the figures for `COC12C(COC(N)=O)C3=C(C(=O)C(C)=C(N)C3=O)N1CC1C2N1C` (stereo unspecified) were -0.24 (inactive), 0.0826 and -0.134.
For `Cc1c(N)nc([C@H](CC(N)=O)NC[C@@H](N)C(N)=O)nc1C(=O)N[C@H](C(=O)N[C@@H](C)[C@H](O)[C@@H](C)C(=O)N[C@@H](C(=O)NCCc1nc(-c2nc(C(=O)NCCC[S+](C)C)cs2)cs1)[C@@H](C)O)C(O[C@H]1O[C@H](CO)[C@H](O)[C@@H](O)[C@H]1O[C@H]1O[C@H](CO)[C@@H](O)[C@H](OC(N)=O)[C@@H]1O)c1cnc[nH]1` (stereo partly specified) the same measures were -0.673 (inactive), -1.76 and 0.233.
For `COC(=O)c1cccc2oc(-c3cccc4oc(-c5c(C)cccc5O)nc34)nc12`, the outcome in assay [1] was inactive.
The same measure, in the same setting: with `C=C[C@]1(C)CC[C@@H]([C@H](C)C(=O)CC=C(C)C)O1` the entry was “inactive”.
Consider `C[C@@H]1CC[C@@]2(OC1)O[C@H]1C[C@H]3[C@@H]4CC=C5C[C@@H](O[C@@H]6O[C@H](CO)[C@@H](O[C@@H]7O[C@@H](C)[C@H](O)[C@@H](O)[C@H]7O)[C@H](O)[C@H]6O[C@@H]6O[C@@H](C)[C@H](O)[C@@H](O)[C@H]6O)CC[C@]5(C)[C@H]4CC[C@]3(C)[C@H]1[C@@H]2C`, for which the Z-AUC in assay [2] was 0.183 (inactive); in assay [2] (setting [3]), -0.31; in assay [2] (measured here: PEO4 Z-AUC), -0.496.
As for `CC(C)[C@]12O[C@H]1[C@@H]1O[C@@]13[C@@]1(C)CCC4=C(COC4=O)[C@@H]1C[C@@H]1O[C@@]13C2=O`, the Z-AUC in assay [2] is -1.63 (inactive); in assay [2] (setting [3]), -0.566; in assay [2] (measured here: PEO4 Z-AUC), -1.17.
For `CC(C)(O)/C=C\C(=O)[C@](C)(O)[C@H]1[C@H](O)C[C@]2(C)[C@@H]3CC=C4[C@@H](C=C(O)C(=O)C4(C)C)[C@]3(C)C(=O)C[C@@]12C` the same measures were -2.52 (inactive), -1.67 and -2.46.
On to `C[n+]1cc2cc(C(N)=O)[nH]c3c(=N)c(Cl)c(N)c1c23`, for which the call in assay [1] was inactive.
As to `CN1C(=O)[C@@H](NC(=O)[C@H](CCC(F)(F)F)[C@H](CCC(F)(F)F)C(N)=O)N=C(c2ccccc2)c2ccccc21`, the Z-AUC in assay [2] is -0.603 (inactive); in assay [2] (setting [3]), 0.158; in assay [2] (measured here: PEO4 Z-AUC), -0.105.
As to `COC(=O)[C@@]12OC[C@]34[C@H]([C@@H](O)[C@@H]1O)[C@@]1(C)CC(=O)C(O)=C(C)[C@@H]1C[C@H]3OC(=O)[C@H](OC(=O)/C=C(\C)C(C)C)[C@@H]24`, the Potency in assay [2] is 174 nM (active). The Z-AUC in assay [2] (setting [3]) was -2.46; in assay [2] (measured here: PEO4 Z-AUC), -2.64.
For the compound `O=C(CBr)N1CC([N+](=O)[O-])([N+](=O)[O-])C1`, the Z-AUC is 1.13 (inactive) in assay [2], 0.0375 in assay [2] (setting [3]) and 1 in assay [2] (measured here: PEO4 Z-AUC).
In the case of `COc1cc2cc(c1Cl)N(C)C(=O)C[C@H](OC(=O)C(C)C)[C@]1(C)O[C@@H]1[C@H](C)[C@@H]1C[C@@](O)(NC(=O)O1)[C@H](OC)/C=C/C=C(\C)C2`, the Potency in assay [2] was 549 nM (active). In addition, the Z-AUC in assay [2] (setting [3]) was -2.8; in assay [2] (measured here: PEO4 Z-AUC) it was -2.84.
As to `C[C@]12COC(=O)C[C@@H]1CC[C@@H]1[C@@H]2CC[C@@]2(C)[C@H]1CC[C@]2(C)O`, the figures for the Z-AUC in assay [2], in assay [2] (setting [3]) and in assay [2] (measured here: PEO4 Z-AUC) were 0.596 (inactive), 0.611 and 0.327, respectively.
For `C=C(C)[C@@H]1CCC(C)=C[C@H]1c1c(O)cc(CCCCC)cc1O`, the Z-AUC in assay [2] was -0.487 (inactive); in assay [2] (setting [3]), 0.125; in assay [2] (measured here: PEO4 Z-AUC), 0.904.
Taken in the same sequence, the figures for `Cn1c(/C=C/CO)c(CO)c2c1C(=O)C=C(N1CC1)C2=O` were -0.176 (inactive), -0.939 and -0.899.
For `C[C@@]12OC(=O)[C@]1([C@@H](O)[C@@H]1C=CCCC1)NC(=O)[C@@H]2CCCl`, the Z-AUC in assay [2] is -0.972 (inactive); in assay [2] (setting [3]) it was -1.61; in assay [2] (measured here: PEO4 Z-AUC), -1.64.
For `C/C=C(\C)C(=O)N[C@@H](c1ccccc1)[C@@H](O)C(=O)O[C@H]1C[C@@]2(O)[C@@H](OC(=O)c3ccccc3)[C@@H]3[C@]4(OC(C)=O)CO[C@@H]4C[C@H](O)[C@@]3(C)C(=O)[C@H](OC(C)=O)C(=C1C)C2(C)C` the same measures were -2.81 (inactive), -2.97 and -3.26.
For `CO[C@H]1CCC(O[C@H]2C[C@H]([C@]3(C)CC[C@]4(C[C@H](O)[C@@H](C)[C@@H]([C@@H](C)/C=C(\C)C(=O)[C@H](C)C[C@H](C)C(=O)O)O4)O3)O[C@]3(O[C@@H]([C@H]4O[C@@](O)(CO)[C@H](C)C[C@@H]4C)C[C@@H]3C)[C@@H]2C)O[C@@H]1C` (stereo partly specified), the Z-AUC is -1.49 (inactive) in assay [2], -1.68 in assay [2] (setting [3]) and -1.99 in assay [2] (measured here: PEO4 Z-AUC).
